# Rows were chosen to be rich in hits. Some 6% of all compounds tested hit in one or more screens of this group.
# D1 potentiator – Potentiators of Human D1 Dopamine Receptor: qHTS. D(1A) dopamine receptor (Homo sapiens), P21728. HEK293 TREx D1 cells, calcium flux, dopamine EC20 potentiation. potentiation, % at 10 µM. hit rate 0.036% among 360,000. AID 504651, 2011; in the data active = potentiation above about 30%; also: 0% is about no effect
# D1 antagonist – Antagonist of Human D 1 Dopamine Receptor: qHTS. HEK293 TREx D1 cells, calcium flux, dopamine EC80; active compounds read low. hit rate 3.2% among 360,000. AID 504652, 2011. D(1A) dopamine receptor (Homo sapiens), P21728. activity change, negative = inhibition, % at 10 µM; in the data active = activity change below about -30%; also: % is scaled to controls: 0 for no effect and ±100 for the full control effect
#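 Using tetracycline-induced force-coupled D1 Hek293 cells and a calcium dye, signals were followed for 180 s after compound, then for 180 s after EC80 dopamine, to detect inhibitors.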
# DRD3 agonist – qHTS of D3 Dopamine Receptor Agonist: qHTS; hit rate 0.58% among 410,000; D3R DiscoveRx beta-arrestin cells, luminescence, 90 min; max activation, %; D(3) dopamine receptor (Homo sapiens), P35462; in the data active = max activation above about 30%; also: 0% is about no effect
# Target sequence (P35462 whole entry, looked up): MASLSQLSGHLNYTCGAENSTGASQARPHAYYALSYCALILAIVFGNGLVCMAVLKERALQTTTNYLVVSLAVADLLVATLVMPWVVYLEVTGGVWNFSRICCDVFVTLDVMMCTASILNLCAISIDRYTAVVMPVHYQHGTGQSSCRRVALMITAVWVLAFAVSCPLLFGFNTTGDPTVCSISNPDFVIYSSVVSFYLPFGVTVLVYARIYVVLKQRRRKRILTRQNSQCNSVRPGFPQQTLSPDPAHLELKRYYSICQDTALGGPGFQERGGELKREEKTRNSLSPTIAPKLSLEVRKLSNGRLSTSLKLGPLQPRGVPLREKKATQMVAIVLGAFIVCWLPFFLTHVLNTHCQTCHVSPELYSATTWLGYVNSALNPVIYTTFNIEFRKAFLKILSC
#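 Agonist-mode cell screen: cells plated at 1500/well and incubated overnight at 37 °C, then exposed to library compounds for 90 min at 37 °C. Detection reagent was added for 30–60 min at room temperature, and luminescence was read.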
# BCR signal inh – qHTS Assay to Find Inhibitors of Chronic Active B-Cell Receptor Signaling; Potency, µM (titrated, usually from 46.1 µM), inactives show at the highest dose activity change, negative = inhibition, usual class: inhibitors; AID 493014, 2011; ABC-DLBCL IkBa-CBG/CBR reporter, luminescence ratio, 4 h; hit rate 0.05% among 340,000; active = well fitted inhibition curve with a large enough effect in the signal ratio, with a control signal flat, not every such curve was filed as active; inconclusive = small, poorly fitted or top-dose-only effect, or effect the other way, or a change in a side signal; the % refers to the signal ratio;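 also: potency is read from the fitted curve at half-maximal effect; plate controls were basal doxycycline-induced cells for no effect and cells given 10 µM MG132 for full effect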
#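 Cell line TMD8 (human ABC DLBCL), stably expressing tet-inducible CBG68-IkBa fusion and CBR; IMDM/0.5% FBS; cpd up to 46 uM; dox induction, 4 h, 37C/5% CO2; dual luminescence; green/red ratio; MG132 control.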
# D1 agonist – Allosteric Agonists of the Human D1 Dopamine Receptor: qHTS; D(1A) dopamine receptor (Homo sapiens), P21728; HEK293 T-REx D1 cells, calcium flux, agonist mode; activation, % at 2 µM; hit rate 1% among 360,000; in the data active = activation above about 30%; also: 0% is about no effect
#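 Inducible HEK293 T-REx D1 cells, force-coupled to calcium signalling, were plated at 4000 cells/well with tetracycline and held overnight at 30 C. After no-wash calcium dye loading, compound-evoked calcium rise over 180 s flagged agonists.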
# D3 antag – qHTS of D3 Dopamine Receptor Antagonist: qHTS. max response, negative = inhibition, %. D(3) dopamine receptor (Homo sapiens), P35462. hit rate 2.5% among 360,000. D3R cells, DiscoveRx beta-arrestin luminescence, antagonist mode; active compounds read low; in the data active = max response below about -50%; inconclusive = no clear call, values can overlap the other calls; also: % is scaled to controls: 0 for no effect and ±100 for the full control effect
#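 Cells expressing the human receptor were seeded at 1500 cells/well, incubated overnight at 37 degrees C in 5% CO2, then exposed to library compounds with dopamine controls for 90 minutes at 37 degrees C before luminescent detection.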
# Numbers without * were called inactive; ? = inconclusive; / = no result shown.
SMILES,D1 potentiator,D1 antagonist,DRD3 agonist,BCR signal inh,D1 agonist,D3 antag
Nc1nc(-c2ccccc2)c(N=Nc2ccccc2Cl)s1,-0.5,-6.1,-7.9,?,5.7,-59.4*
Cc1nc(-c2ccc(C)c(N3CCN(C(=O)Nc4ccc(Br)cc4)CC3)c2)no1,-5.2,-7.8,-0.7,/,2.2,/
CCCC1=C(C(=O)OCC)C(c2ccco2)C(C#N)=C(N)O1 (stereo not given),4.8,1.0,48.0*,0.4%,2.2,0.7
Cc1ccc([N+](=O)[O-])c(OCCCN2CCC(Cc3ccccc3)CC2)c1,/,/,-1.5,/,/,-95.5*
CC1CCC(N2CCN(S(=O)(=O)Cc3ccccc3)CC2)CC1 (stereo not given),2.9,6.3,0.6,-6.4%,4.6,4.2
O=C1C=C(O)c2cccc3cccc1c23,9.2,1.6,-9.0,4.6%,1.5,-76.5*
COc1ccccc1-c1csc(C(NC(C)=O)c2ccccc2)n1 (stereo not given),/,/,-2.7,/,/,-21.2
COc1ccc(NC(=O)Nc2ccc(O)c3ccccc23)cc1,/,/,32.6*,/,/,-27.4
CC(C)OP(=O)(c1ccc(N(C)C)cc1)C(Nc1ccccc1)c1cccnc1 (stereo not given),-8.0,-31.1*,-2.1,-2.1%,0.9,-3.3
CN1C(=CC=C2C=C(I)C(=O)C(I)=C2)C(C)(C)c2ccccc21,-2.5,-42.4*,-1.5,10.3%,19.1,-4.5
CCCC(CCC)C(=O)Nc1cccc(-c2nc3cccnc3s2)c1,-1.6,-0.6,-4.9,/,0.7,/
COCCn1c(SC(C)C(=O)NCC2CCCO2)nc2scc(-c3ccc(F)cc3)c2c1=O (stereo not given),-8.9,-42.2*,2.8,?,1.1,-13.0
CN1CCc2c(sc3c2C(=O)NC(c2ccc4c(c2)OCO4)N3)C1 (stereo not given),-0.1,11.4,-17.0,?,10.7,-126.1*
CC(C)c1ccc(NS(=O)(=O)c2ccc3c(c2)NC(=O)CO3)cc1,7.7,4.7,6.2,-2.8%,7.8,18.8
COc1ccc(CCNC(=O)C(=O)NCC(c2cccnc2)N2CCN(c3ccccc3)CC2)cc1 (stereo not given),-5.1,4.5,0.9,/,9.6,/
CC(C)(C)c1ccc(Cn2nnc3c(=O)[nH]c(C4CCN(C(=O)Cc5cccs5)CC4)nc32)cc1,-4.2,2.9,-1.6,?,1.2,20.4
O=C(CCCc1ccccc1)Nc1ccccc1[N+](=O)[O-],2.9,-3.1,-1.4,-17.1%,1.2,24.9
O=c1n2c(c(O)n1C1CCCCC1)C(c1ccccc1)=Nc1ccccc1C2,/,/,5.2,/,/,7.3
C/C=C(\C)C(=O)Nc1cccc(C2=NOC3(C2)C[C@H](C(N)=O)N(C(=O)c2cc([N+](=O)[O-])cc([N+](=O)[O-])c2)C3)c1 (stereo not given in full),-4.5,-64.4*,14.2,-4.9%,4.9,-20.1
O=C1NC(=O)C2(CCCc3ccc([N+](=O)[O-])cc32)N1 (stereo not given),/,/,5.5,/,/,23.4
C=CCSc1nnc(C)c(/C=C/Nc2ccc(Cl)cc2)n1,-1.8,-4.5,0.7,-0.6%,74.2*,1.8
CCN(CC)c1ccc(NC(=O)C2CCN(S(=O)(=O)c3cnc[nH]3)CC2)c(C)c1,3.1,6.6,-11.7,/,3.2,/
O=C(CCN1C(=O)COc2ccccc21)NCCN1CCOCC1,5.5,8.1,6.2,-0.1%,2.0,8.8
CC[C@H](C)[C@H]1CNC(=O)C(=O)N1CC1CCN(CCc2ccc(Cl)c(Cl)c2)CC1,/,/,-48.1,/,/,0.0
COc1ccc(C(=O)OCCN2CCCCC2)cc1,-5.3,-12.3,-11.1,?,2.7,-77.7*
SMILES,D1 potentiator,D1 antagonist,DRD3 agonist,BCR signal inh,D1 agonist,D3 antag
CCOC(=O)C(=CNc1cccnc1Oc1ccc(C)c2c1CCC2)C(=O)OCC,1.6,30.4,36.9*,?,16.9,67.2
Cc1ccc(C)c(CSC2=NC(C)(C)Nc3ccccc32)c1,-9.9,-82.7*,8.8,/,0.4,/
COc1ccc(C(=S)N2CCN(C)CC2)cc1Br,-3.8,-5.1,-10.0,-1.7%,-1.0,0.0
CN(C(=O)CSc1nc2ccc(NC(=O)c3cccc(F)c3)cc2s1)c1ccccc1,-1.4,-7.4,2.9,/,0.3,/
Cc1cc(-c2ccc(S(=O)(=O)Nc3cccc(C)c3C)s2)on1,-6.2,8.9,-14.9,/,11.4,/
O=C(Nc1nc(-c2ccccc2Cl)cs1)c1cccnc1,-4.5,-40.8*,11.8,?,4.2,25.9
COc1ccc(C(CNC(=O)COc2cc(C)cc(C)c2)N2CCCCC2)cc1 (stereo not given),1.9,1.2,-21.0,/,0.8,/
COc1ccccc1N1CCN(Cc2cccs2)CC1,-7.5,3.1,-34.8,14.6%,0.4,-82.3*
COc1cc(Nc2cc(C)nc3ncnn23)cc(OC)c1OC,-13.9,-31.3*,-0.5,-5.9%,0.5,-13.4
Cc1ccc(S(=O)(=O)/N=C2\C=C(Nc3cccc(C(=O)O)c3)C(=O)c3ccccc32)cc1,-7.2,6.7,-23.6,?,3.4,?
Cc1ccc(NC(=O)CN(C)C(=O)c2cccc(-n3cccc3)c2)cc1,-7.7,-39.5*,-22.8,-1.5%,-0.4,-1.8
CCCCCCCCN1C(=O)[C@H](CC(=O)N2CCOCC2)C[C@@]2(C(=O)OC)CCCCC=C12,/,/,0.9,/,/,0.0
COc1ccccc1C(=O)NC1CCN(C(=S)NCCc2ccccc2)CC1,-3.4,-1.6,-4.3,-14.1%,6.1,-21.1
COc1ccc(OC(C)c2nc3ccccc3[nH]2)cc1 (stereo not given),7.7,-32.6*,-7.8,/,0.0,/
O=C(NC1CC2CCC(C1)N2Cc1ccccc1)c1ccccc1Cl (stereo not given),-7.8,-28.0,-17.5,?,3.6,-88.9*
CC(=O)Nc1ccc(S(=O)(=O)N2CCN(CCc3ccccc3)CC2)cc1,-5.6,-33.2*,2.8,4.4%,4.4,2.9
CCOc1ccc(Nc2sc(C(=O)c3ccc(F)cc3)c(N)c2S(=O)(=O)c2ccc(C)cc2)cc1,-0.5,-40.6*,-4.8,/,48.1*,/
CCN(CC)c1ccc(NC(=O)CCS(=O)(=O)c2cc3c(cc2Cl)NC(=O)CO3)c(C)c1,-2.5,6.7,-3.4,/,4.6,/
CCn1c(=NC(=O)c2ccc(S(=O)(=O)N3CCCCC3)cc2)sc2cccc(OC)c21,0.5,-8.1,-5.4,/,-0.3,/
COc1ccc(N2CCN(S(=O)(=O)c3c(C(=O)N4CCOCC4)c(C)n(C)c3C)CC2)cc1,-1.3,-35.3*,4.1,0.6%,4.1,15.5
CCCCn1nnnc1SCC(=O)NCc1ccco1,-10.7,-33.0*,0.6,/,2.5,2.9
